Experimental findings from ChEMBL document CHEMBL3988442, “University of Dundee, Small-Polar-MMV Screening Library” (2021) are described below.

In all, about 48,000 compounds went through this assay and about 13,000 (27%) showed an effect of 50% or more. The list shows a part of the results.

For this assay, the system named is Wolbachia pipientis. Put plainly: Anti-Wolbachia Cell-Based Screen. It is filed as functional. Also on record: scale not given: in the data most compounds retested in dose-response had high values. The settings on record: 5 µM.
With `CC1(C)CN(C(=O)c2ccccc2-n2cncn2)CC1(C)O` (centres undefined), the “Percent Effect” value was -36.51%. For `Cc1nc2c(c(NCC(O)C(F)(F)F)n1)CCNCC2` (centres undefined), the “Percent Effect” value is -4.402%. Turning to `Cc1ccc(C(=O)NCc2ccccc2S(=O)(=O)N(C)CCO)cc1F`, the “Percent Effect” value was -6.958%. Regarding `CS(=O)(=O)N1CC2(CCN(CC3CC3)C2)Cc2ccccc21` (centres undefined), the “Percent Effect” value is on record as 119.1%. Consider `O=C(C1CCC1)N1CCN(C(=O)c2cnccn2)[C@H]2CS(=O)(=O)C[C@H]21`, for which the “Percent Effect” value is recorded as -11.57%.

With `Cn1cnc2c1C(COCC1CC1)CN(C(=O)c1cscn1)C2.O=C(O)C(F)(F)F` (centres undefined), the “Percent Effect” value was -8.988%.

As for `O=C(NCCCN1CCOCC1)c1cc(-c2ccccc2)[nH]n1`, the “Percent Effect” value was 93.89%. For `Cc1cccc(-c2nc(C)nn2CC(=O)NC2CCCC2)c1`, the “Percent Effect” value is given as 6.583%.

For `O=C(O)C(F)(F)F.O=S(=O)(C1CC1)N1CC[C@H]2OCC[C@@]2(COc2ncccc2F)C1`, the “Percent Effect” value was -5.546%.

In the case of `COCCCN(C)C(=O)c1cccc(Nc2cnccn2)c1`, the “Percent Effect” value was found to be 100%. On to `COc1ccc(C[C@H]2CN(C3CCOCC3)CC[C@@H]2OCC2CC2)cc1.O=C(O)C(F)(F)F`, for which the “Percent Effect” value is recorded as -34.49%. Turning to `CS(=O)(=O)N1CCN(C(=O)c2[nH]c3ccc(Cl)cc3c2Cl)CC1`, the “Percent Effect” value is recorded as -22.4%.

With `Cc1cc(C)n(CC(C)NC(=O)C2(c3ccc(F)cc3)CC2)n1` (centres undefined), the “Percent Effect” value is -1.516%. With `CCn1nc(C(=O)N2CCNCC2C(=O)Nc2ccc(C)nc2)cc1C` (centres undefined), the “Percent Effect” value was -9.898%. For `N#Cc1cccc(NC2CC(=O)N(C3Cc4ccccc4C3)C2)n1` (centres undefined), the “Percent Effect” value is recorded as 5.834%. Take `CC1CN(c2ccc(CNC(=O)c3ccn(C)c(=O)c3)cn2)CCO1` (centres undefined): the “Percent Effect” value was -2.154%. As for `CCC(C)NC(=O)c1ccc(NC(=O)CCc2ccncc2)c(C)c1` (centres undefined), the “Percent Effect” value worked out at -8.958%.

For the compound `CC(C)c1nc(CC(=O)N2CCCC(n3cncn3)C2)cs1` (centres undefined), the “Percent Effect” value is given as -6.104%. The value for `Cc1ccsc1CN1C[C@@H]2COC[C@]2(CNC(=O)c2ccco2)C1.O=C(O)C(F)(F)F` was -18.71%; that for `CC(C#N)CN(C)C(=O)c1cn(-c2ccc(Br)cc2)cn1` (centres undefined) was 17.58%.

As for `COc1ccc(CN2CC(O)CN(C(=O)OCC(C)(C)C)CC2=O)cc1` (centres undefined), the “Percent Effect” value is 112.6%.

In the case of `COc1ccccc1C(=O)N(C)Cc1ncc(C)c(OC)c1C`, the “Percent Effect” value was -3.019%. For `CC(C)N1CCC(Nc2ccn(Cc3ccccn3)n2)C1=O` (centres undefined), the “Percent Effect” value was determined as 7.705%.

Regarding `CC(C)CNc1c(NCc2ccco2)c(=O)c1=O`, the “Percent Effect” value came out at 131.9%. The value for `Cc1cccc(C(=O)NC(C(=O)NCc2ccc(O)nc2)C(C)C)c1` (centres undefined) was 103%; that for `O=C1NCC(C(=O)N(Cc2ccc(C(F)(F)F)cc2)C2CC2)N1` (centres undefined) was -7.127%. As for `C1CN(CC2CCOCC2)Cc2c(CN3CCOCC3)nnn2C1`, the “Percent Effect” value is 2.088%.

For the compound `CC(=O)c1cnc(NCCCN2CCOCC2)nc1C`, the “Percent Effect” value was 89.28%. As for `COc1ccc2[nH]c(=O)c(CN(C)CCN3CCCC3)cc2c1`, the “Percent Effect” value is -6.943%. The value for `COCCNC(=O)NCCc1ccn(-c2ccccc2)n1` was 4.023%; that for `CC(C)C(CNC(=O)Nc1cn[nH]c1)N1CCOCC1` (centres undefined) was 97.51%. Turning to `CC(=O)N(C)Cc1ccccc1NCc1c(C)noc1C`, the “Percent Effect” value is reported as 25.91%. `c1cnn(CCNCc2csc(-c3ccc4c(c3)OCO4)n2)c1`: the “Percent Effect” value is listed as -13.49%. Take `Cc1nc(COC(=O)c2cccc3c2OCCO3)cs1`: the “Percent Effect” value is 117.7%.

`Cc1cccc(CNC2CC(=O)N(Cc3cccc(F)c3)C2)c1` (centres undefined): the “Percent Effect” value is reported as 24.38%. With `O=C(c1cc(Cl)ccc1OC1CCN(C2CCCC2)CC1)N1CC(O)C1`, the “Percent Effect” value was 4.812%.

For `COc1ccc(C)cc1S(=O)(=O)NCC(c1cccn1C)N(C)C` (centres undefined), the “Percent Effect” value is listed as 4.095%. For `CC(C)C(=O)NCCNC(=O)C12CCC(=O)N1c1cc(Cl)ccc1S2` (centres undefined), the “Percent Effect” value is -7.313%. Regarding `CC(C)CCc1nc(CNCC2CN(C)CCO2)cs1` (centres undefined), the “Percent Effect” value is 94.45%. Regarding `CC1c2ncc(CNC(=O)C3CC3)n2CCN1Cc1cnn(C)c1.O=C(O)C(F)(F)F.O=C(O)C(F)(F)F` (centres undefined), the “Percent Effect” value came to -12.81%. In the case of `Cn1cnc(CN2Cc3nccn3CC2c2ccccc2)c1` (centres undefined), the “Percent Effect” value is 137.8%.

As to `Cl.O=C(NCC1CCC2(CCNCC2)CO1)c1cnccn1` (centres undefined), the “Percent Effect” value was 3.528%. In the case of `Nc1nc2c(c(N3CCCC3)n1)CCN(Cc1ccccn1)CC2`, the “Percent Effect” value amounted to 7.613%.

Take `COCC1CN(C(=O)Cc2ccsc2)Cc2c1cnn2C` (centres undefined): the “Percent Effect” value is given as -19.19%. Take `CC(=O)N(CCc1nc(-c2cc(C(N)=O)oc2C)cs1)C(C)C`: the “Percent Effect” value is on record as 1.206%. Then `CCN1C(=O)CCC12CCCN(Cc1ccc(F)cc1)CC2.O=C(O)C(F)(F)F` (centres undefined), with 86.81%. Take `CN(C)C(=O)C1CCc2nnc(C(C)(C)C)n21` (centres undefined): the “Percent Effect” value turned out to be 107%. In the case of `O=C(O)C1(Oc2cccc(F)c2)CCN(C2CCOCC2)CC1`, the “Percent Effect” value turned out to be 114%. Then `CS(=O)(=O)NCc1cn2c(n1)CN(Cc1cccnc1)CC2.O=C(O)C(F)(F)F.O=C(O)C(F)(F)F`, with 116.6%.

For `CCn1ccnc1CN1CCCC(CO)(CCCc2ccccc2)C1` (centres undefined), the “Percent Effect” value is given as 6.615%. The value for `CCOCC1CCN(C(=O)Nc2ccc3c(c2)CCCO3)C1` (centres undefined) was -8.757%. The value for `COc1ccc(CNC(=O)C2(C#N)CCCC2)cc1` was -22.34%; that for `COc1ncc(CN2CCC3(CCCN(CC4CCCCC4)C3)C2)cn1` (centres undefined) was 96.23%.

On to `CCN1CCN(C)C2(CCN(Cc3ccc(C)o3)CC2)C1=O.O=C(O)C(F)(F)F.O=C(O)C(F)(F)F`, for which the “Percent Effect” value was -15.65%. The value for `CC(C)CNC(=O)[C@H]1CCS(=O)(=O)[C@@H]2CN(Cc3ccc(F)cc3)C[C@H]12.O=C(O)C(F)(F)F` was 118.4%. Regarding `O=C1CC(C(=O)O)C2(CCN(C(=O)Nc3ccccc3Cl)CC2)N1` (centres undefined), the “Percent Effect” value is on record as 8.972%. For `CCNC(=O)c1ncn2c1CN(C)S(=O)(=O)c1ccccc1-2`, the “Percent Effect” value was 6.974%. Consider `CS(=O)(=O)Cc1ccc(NC(=O)Cc2cccnc2)cc1F`, for which the “Percent Effect” value turned out to be 17.36%. With `c1ccc2[nH]c(C3CCN(Cc4nnc(C5CC5)o4)CC3)cc2c1`, the “Percent Effect” value is given as 10.45%.

On to `Cc1ncc(CN(C)C2CCCN(Cc3noc(C4CC4)n3)C2)s1` (centres undefined), for which the “Percent Effect” value was 1.76%.

Turning to `O=C(C1CCCC1)N1CCC(C(O)c2ccc(F)cc2)CC1` (centres undefined), the “Percent Effect” value is given as -1.378%. Consider `COc1ccc(C(=O)N2C[C@@H](C(=O)O)[C@H](c3ccccc3)C2)c(O)c1`, for which the “Percent Effect” value is on record as 5.335%. With `CSc1ncccc1C(=O)NCc1ccc(N(C)C)cc1`, the “Percent Effect” value came out at 175.4%. For `CCC(NC(=O)Nc1ccc(OC)c(C)c1)c1ccncc1` (centres undefined), the “Percent Effect” value is recorded as -4.572%.

For the compound `Cc1cn2c(=O)c(-c3ccnc(N[C@@H](C)CO)n3)cnc2s1`, the “Percent Effect” value was 99.21%. As to `O=c1c(-c2ccnc(NC3CCOCC3)n2)cnc2sc(Cl)cn12`, the “Percent Effect” value is -8.128%. For `Nc1ncncc1-c1noc([C@@H]2CCCN2Cc2cccnc2)n1`, the “Percent Effect” value is given as -7.414%. `CC(C)Cc1cc(NC(=O)c2ccc(=O)[nH]n2)n(C)n1`: the “Percent Effect” value is 9.079%.

Take `O=C(C1CCC1)N1CCC(C2CCN(Cc3ccc(Cl)cc3)C2)CC1` (centres undefined): the “Percent Effect” value is reported as 11.03%. With `CC(c1ccon1)N(C)C(=O)C1CCN(C(=O)C2CC2)CC1` (centres undefined), the “Percent Effect” value was 3.184%. With `O=C1CCC(c2nc(C3CCN(C(=O)C4CC4)CC3)no2)N1` (centres undefined), the “Percent Effect” value is 107.7%. On to `N#Cc1cccc(S(=O)(=O)N2CCCCC2CCN2CCCC2)c1` (centres undefined), for which the “Percent Effect” value turned out to be 93.73%. Then `Cc1nc2c(c(=O)n1C)CCN(Cc1cc3cc[nH]c3cn1)CC2`, with -4.621%; and `CC(=O)N1CCCC1c1nc(C)cc(-c2ccc(F)cc2)n1` (centres undefined), with 79.53%. `NC(=O)c1ccnc(N2CCN(Cc3ccc(F)cc3Cl)CC2)c1`: the “Percent Effect” value stood at 9.794%. `O=C(O)C(F)(F)F.O=C(O)C(F)(F)F.O=C(O)C(F)(F)F.c1cc(CN2CCOCC3(CCN(CC4CCOCC4)CC3)C2)ccn1`: the “Percent Effect” value is listed as -16.5%. Take `Cc1noc(-c2ccnc(N3CCN(C4CCOCC4)CC3)c2)n1`: the “Percent Effect” value is 8.096%. The value for `Cc1ccc(F)cc1C(=O)N1C[C@@H](CN2CCOCC2)[C@@H](CO)C1` was -1.252%; that for `Cc1cccc(-n2cnc(Cl)c2C(=O)O)c1` was 93.89%; that for `Cn1ccc(C(=O)NCc2ccccc2Cn2ccnc2)cc1=O` was -5.249%. The value for `CN1CCC/C1=N\S(=O)(=O)c1ccc(NC(=O)c2ccc(Cl)cc2)cc1` was 101.2%. As to `CCCn1ncc(-c2ccnc(N[C@@H]3C[C@@H]4CC[C@H]3C4)n2)c1C`, the “Percent Effect” value stood at -16.18%. Consider `Cc1cc(-c2ccccc2)nc(C2CCCN2S(C)(=O)=O)n1` (centres undefined), for which the “Percent Effect” value is recorded as 91.07%. `CCc1noc(CN2CCCN(C(N)=O)CC2)n1`: the “Percent Effect” value stood at -3.109%.

As to `COCCC1(C(=O)O)CCCN(Cc2cc3c(cc2Cl)OCO3)C1` (centres undefined), the “Percent Effect” value is 4.782%.

In the case of `Cn1nc(COc2cncnc2)c2c1CCN(Cc1ccccn1)C2.O=C(O)C(F)(F)F`, the “Percent Effect” value is listed as 8.456%. With `COc1ccccc1C(NC(=O)CN(C)C(C)C)c1noc(C)n1` (centres undefined), the “Percent Effect” value is reported as -26.87%.

On to `CN1CCOC(C(=O)Nc2ccc3[nH]nnc3c2)C1` (centres undefined), for which the “Percent Effect” value was 3.877%. For the compound `CCC(CC)N1CCC(c2[nH]ncc2S(C)(=O)=O)C1` (centres undefined), the “Percent Effect” value is 101.4%. On to `Cc1ccc(C(=O)NC2CCN(Cc3noc(CC(C)C)n3)CC2)s1`, for which the “Percent Effect” value is 3.066%.

`Cc1c(-c2c(-c3ccccc3)ncn2[C@H](CO)C(=O)O)cnn1C`: the “Percent Effect” value is given as -0.2965%.

With `NCCC1CN(c2nc(-c3ccccc3)nc3c2CCNC3)CCO1` (centres undefined), the “Percent Effect” value is given as -13.03%. Consider `COCCC1(CNC(=O)NCC2CN(C)CCN2C)CCC1` (centres undefined), for which the “Percent Effect” value is listed as -22.96%. Consider `CNC(=O)[C@H]1CCS(=O)(=O)[C@@H]2CN(Cc3ccc(OC)cc3)C[C@H]12`, for which the “Percent Effect” value is 0.06663%. Consider `CS(=O)(=O)NCc1cc2n(n1)CCCN(Cc1cccc(C#N)c1)C2`, for which the “Percent Effect” value was 3.455%. On to `COCC(=O)NC[C@H]1OC[C@@H](NC2CCC(F)(F)CC2)[C@@H]1O`, for which the “Percent Effect” value is given as -6.952%.

With `c1ccc2c(Cc3nnc([C@H]4CCN(CC5CC5)C4)o3)c[nH]c2c1`, the “Percent Effect” value is reported as -3.432%. For `Cc1ccc(C(C(=O)O)N(C)CCCN2CCOCC2)c(C)c1` (centres undefined), the “Percent Effect” value is on record as -9.259%. The value for `CCC(Nc1nnnn1-c1ccccc1)C(=O)NC1CCSCC1` (centres undefined) was 2.585%.
